# Results filed as inconclusive are left out. A call without a number means that no potency is given here. More than one record can exist for a structure, and the calls need not agree. Active and inactive are the calls of the source. Unless noted, calls come from the whole dose curve; as a rule, active = well fitted curve in the direction sought with a large enough effect; inconclusive = small, poorly fitted or top-dose-only effect, or another doubt; inactive = no such curve, though single readings can be large; an effect the other way counts as inactive or inconclusive.
# Experiments:
# [1] = qHTS for Inhibitors of Plasmodium falciparum (DD2) proliferation (AID 504314);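 note: parasite DNA measured by SYBR Green fluorescence after red cell lysis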
# How it was run: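 Quantitative HTS growth inhibition: SYBR Green I binding to parasite DNA after 72 h drug exposure of infected erythrocytes (0.3% parasitemia, 2.5% hematocrit). Signals normalized per plate to inhibitor and vehicle wells.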
# [2] = qHTS for Inhibitors of Plasmodium falciparum (GB4) proliferation (AID 504315); note: nearly all actives have a fitted effect of over 50% in size
# How it was run: (§1)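 Erythrocytes infected with P. falciparum line (0.3% parasitemia, 2.5% hematocrit final) incubated with compounds 72 h at 37 °C, 5% CO2; SYBR Green lysis buffer added, fluorescence read next day. Normalized to 0.29 uM artemisinin and DMSO.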
# [3] = qHTS for Inhibitors of Plasmodium falciparum (7G8) proliferation (AID 504316); note: nearly all actives have a fitted effect of over 65% in size; note: potency is the fitted concentration of half-maximal effect; for activity change, negative = inhibition: series mostly up to about 6.7 µM
# How it was run: as §1
# [4] = qHTS for Inhibitors of Plasmodium falciparum (HB3) proliferation (AID 504318); note: nearly all actives have a fitted effect of over 60% in size; note: potency is the fitted concentration of half-maximal effect
# How it was run: as §1
# [5] = qHTS for Inhibitors of Plasmodium falciparum (CP250) proliferation (AID 504320)
# How it was run: as §1
# [6] = molecular target: Atrial natriuretic peptide receptor 1 (Homo sapiens) (UniProt P16066); assay: Natriuretic polypeptide receptor (hNpr1) antagonism - Pilot CMLD screen (AID 1347052; calls by dose curve;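 note: cGMP level read as GloSensor luciferase luminescence after agonist stimulation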; note: potency is the fitted concentration of half-maximal effect;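 for activity change, negative = inhibition: HEK293 cells with hNpr1 stimulated by hNppA peptide at 0.1 nM; series mostly up to about 9.2 µM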)
# Sequence of Atrial natriuretic peptide receptor 1 (Homo sapiens) (P16066 whole entry, looked up): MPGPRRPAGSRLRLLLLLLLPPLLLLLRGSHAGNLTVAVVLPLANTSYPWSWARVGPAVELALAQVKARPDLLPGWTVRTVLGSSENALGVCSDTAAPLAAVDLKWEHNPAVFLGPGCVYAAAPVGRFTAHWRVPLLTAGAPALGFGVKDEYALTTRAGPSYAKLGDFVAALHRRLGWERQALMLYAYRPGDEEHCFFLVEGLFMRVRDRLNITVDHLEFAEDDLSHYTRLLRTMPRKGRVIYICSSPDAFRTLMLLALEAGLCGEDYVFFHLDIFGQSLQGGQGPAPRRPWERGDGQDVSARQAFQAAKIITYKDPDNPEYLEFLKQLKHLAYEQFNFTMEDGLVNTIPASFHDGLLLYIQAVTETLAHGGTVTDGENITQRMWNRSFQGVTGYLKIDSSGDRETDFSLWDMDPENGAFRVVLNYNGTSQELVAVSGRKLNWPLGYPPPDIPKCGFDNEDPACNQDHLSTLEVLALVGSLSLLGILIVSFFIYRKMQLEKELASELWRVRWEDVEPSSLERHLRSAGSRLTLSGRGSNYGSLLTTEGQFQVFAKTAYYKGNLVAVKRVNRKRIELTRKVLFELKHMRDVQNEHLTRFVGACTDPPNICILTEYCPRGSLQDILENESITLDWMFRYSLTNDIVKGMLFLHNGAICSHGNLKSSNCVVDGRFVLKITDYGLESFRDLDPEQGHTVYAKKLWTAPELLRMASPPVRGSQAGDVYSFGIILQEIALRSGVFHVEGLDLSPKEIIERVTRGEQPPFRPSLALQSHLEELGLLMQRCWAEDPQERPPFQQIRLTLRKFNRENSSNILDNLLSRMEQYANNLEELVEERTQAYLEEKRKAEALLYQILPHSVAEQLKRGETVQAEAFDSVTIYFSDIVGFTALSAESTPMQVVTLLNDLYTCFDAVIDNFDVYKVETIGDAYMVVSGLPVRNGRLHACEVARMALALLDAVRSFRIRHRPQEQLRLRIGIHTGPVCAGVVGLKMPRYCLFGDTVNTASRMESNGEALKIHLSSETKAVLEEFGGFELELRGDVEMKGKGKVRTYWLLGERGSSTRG
# [7] = molecular target: Cytochrome P450 3A4 (Homo sapiens) (UniProt P08684); assay: qHTS Assay for Inhibitors and Substrates of Cytochrome P450 3A4 (AID 884); note: series mostly up to about 57 µM; nearly all actives have a fitted effect of over 50% in size
# Sequence of Cytochrome P450 3A4 (Homo sapiens) (P08684 whole entry, looked up): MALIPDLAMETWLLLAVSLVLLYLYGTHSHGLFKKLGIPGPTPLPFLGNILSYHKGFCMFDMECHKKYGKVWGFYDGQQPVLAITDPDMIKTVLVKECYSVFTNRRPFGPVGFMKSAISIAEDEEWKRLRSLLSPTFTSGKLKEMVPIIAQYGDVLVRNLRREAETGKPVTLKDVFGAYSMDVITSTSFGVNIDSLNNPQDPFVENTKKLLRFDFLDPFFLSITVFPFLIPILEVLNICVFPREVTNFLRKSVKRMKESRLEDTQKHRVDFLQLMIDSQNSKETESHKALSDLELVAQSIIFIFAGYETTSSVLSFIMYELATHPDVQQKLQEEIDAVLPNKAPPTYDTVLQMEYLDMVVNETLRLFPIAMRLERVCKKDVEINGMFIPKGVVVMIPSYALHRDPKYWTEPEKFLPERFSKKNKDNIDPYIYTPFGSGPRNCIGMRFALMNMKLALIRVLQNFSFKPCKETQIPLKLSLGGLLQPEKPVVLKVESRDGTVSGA
# How it was run: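 20 nM human CYP3A4 with 25 uM Luciferin-PPXE (at KM) in 200 mM KPO4, preincubated 10 min with compound; NADPH regeneration started a 60 min RT reaction. Luciferin detected by luminescence, normalized to 57 uM ketoconazole as full inhibition.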
# [8] = molecular target: Cytochrome P450 2D6 (Homo sapiens) (UniProt P10635); assay: qHTS Assay for Inhibitors and Substrates of Cytochrome P450 2D6 (AID 891);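 note: luciferin methyl ether substrate demethylated by CYP2D6 with NADPH regeneration; nearly all actives have a fitted effect of over 60% in size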
# Sequence of Cytochrome P450 2D6 (Homo sapiens) (P10635 whole entry, looked up): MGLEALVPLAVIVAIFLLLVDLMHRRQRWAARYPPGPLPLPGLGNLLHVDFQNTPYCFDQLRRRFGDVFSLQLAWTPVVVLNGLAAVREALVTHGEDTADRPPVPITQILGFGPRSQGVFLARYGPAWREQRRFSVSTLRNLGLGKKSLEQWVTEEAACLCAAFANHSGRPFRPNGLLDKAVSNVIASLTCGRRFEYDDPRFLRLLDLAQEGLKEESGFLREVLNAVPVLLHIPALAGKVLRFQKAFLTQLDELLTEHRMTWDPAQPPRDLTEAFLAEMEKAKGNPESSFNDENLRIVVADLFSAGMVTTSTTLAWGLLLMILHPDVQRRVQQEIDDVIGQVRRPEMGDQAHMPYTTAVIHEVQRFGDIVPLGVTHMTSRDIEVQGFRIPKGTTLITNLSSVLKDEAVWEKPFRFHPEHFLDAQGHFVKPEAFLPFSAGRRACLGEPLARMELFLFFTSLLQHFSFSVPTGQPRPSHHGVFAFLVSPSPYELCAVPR
# How it was run: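 Human CYP2D6 (5 nM) with 30 uM Luciferin-ME EGE (at Km) in 100 mM KPO4, compound preincubated 10 min, then NADPH regeneration system for 60 min at room temperature. Luciferin read by luminescence; normalized to 1.43 uM quinidine.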
# [9] = molecular target: Cytochrome P450 2C19 (Homo sapiens) (UniProt P33261); assay: qHTS Assay for Inhibitors and Substrates of Cytochrome P450 2C19 (AID 899); note: nearly all actives have a fitted effect of over 60% in size; note: potency is the fitted concentration of half-maximal effect
# Sequence of Cytochrome P450 2C19 (Homo sapiens) (P33261 whole entry, looked up): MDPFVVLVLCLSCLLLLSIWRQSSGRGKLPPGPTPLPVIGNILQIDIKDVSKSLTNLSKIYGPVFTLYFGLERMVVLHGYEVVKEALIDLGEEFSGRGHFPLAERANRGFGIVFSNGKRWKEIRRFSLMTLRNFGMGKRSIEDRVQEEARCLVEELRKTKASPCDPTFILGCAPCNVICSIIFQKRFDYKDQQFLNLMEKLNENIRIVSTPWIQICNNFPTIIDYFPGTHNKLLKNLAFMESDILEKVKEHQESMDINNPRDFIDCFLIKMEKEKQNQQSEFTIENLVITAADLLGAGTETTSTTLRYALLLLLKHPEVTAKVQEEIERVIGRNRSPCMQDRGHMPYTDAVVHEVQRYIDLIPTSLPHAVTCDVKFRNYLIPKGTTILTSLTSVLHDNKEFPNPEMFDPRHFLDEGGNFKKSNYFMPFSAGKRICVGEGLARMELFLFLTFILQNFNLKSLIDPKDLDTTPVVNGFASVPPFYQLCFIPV
# How it was run: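 Signal comes from luciferase acting on luciferin released by CYP2C19-mediated hydroxylation of Luciferin-H EGE, 10uM (KM). Assay mix: 5nM enzyme, 50mM KPO4; 60 min at 37C with NADPH regeneration. Data normalized against 57uM ketoconazole.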
# [10] = molecular target: Cytochrome P450 2C9 (Homo sapiens) (UniProt P11712); assay: qHTS Assay for Inhibitors and Substrates of Cytochrome P450 2C9 (AID 883); note: nearly all actives have a fitted effect of over 60% in size
# Sequence of Cytochrome P450 2C9 (Homo sapiens) (P11712 whole entry, looked up): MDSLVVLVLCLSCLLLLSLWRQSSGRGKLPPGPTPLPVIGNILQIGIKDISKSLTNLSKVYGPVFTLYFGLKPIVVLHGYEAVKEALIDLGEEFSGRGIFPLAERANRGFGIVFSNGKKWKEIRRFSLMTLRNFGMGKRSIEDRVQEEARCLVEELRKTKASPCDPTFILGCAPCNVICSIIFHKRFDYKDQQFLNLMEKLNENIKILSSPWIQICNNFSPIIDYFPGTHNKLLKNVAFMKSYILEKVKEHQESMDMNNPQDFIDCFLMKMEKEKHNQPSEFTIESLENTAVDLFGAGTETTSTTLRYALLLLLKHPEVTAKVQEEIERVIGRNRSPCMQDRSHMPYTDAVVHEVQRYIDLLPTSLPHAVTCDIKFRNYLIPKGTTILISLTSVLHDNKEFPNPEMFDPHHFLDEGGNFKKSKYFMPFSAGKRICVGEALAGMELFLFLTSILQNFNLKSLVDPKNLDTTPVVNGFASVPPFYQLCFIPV
# How it was run: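 Signal: luciferase luminescence reporting luciferin produced by CYP2C9. Conditions: 10nM enzyme, Luciferin-H 100uM at KM, 25mM KPO4, 37C, 60 min NADPH-driven reaction. Reference: 57uM sulphaphenazole as 100% inhibition.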
# [11] = qHTS Assay for Identification of Small Molecule Agonists for Hypoxia Response Element Signaling Pathway (AID 914; active = well fitted activation curve with a large enough effect in the signal ratio, with a control signal flat, not every such curve was filed as active; the % refers to the signal ratio); conditions: ME-180 (cervical carcinoma) HRE-bla reporter, beta-lactamase ratio, CoCl2, 17 h; stronger effect = higher value
# How it was run: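 qHTS titration; ME-180 HRE-bla cells; EC50 CoCl2 co-treatment, 17 h at 37 degrees Celsius; CCF4 dye, ex 405nm, em 460nm and 530nm; %Activity from ratio; AC50.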
# [12] = molecular target: Cytochrome P450 3A4 (Homo sapiens) (UniProt P08684); assay: qHTS Assay for Activators of Cytochrome P450 3A4 (AID 885); note: nearly all actives have a fitted effect of over 65% in size
# How it was run: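 Steps: enzyme/substrate mix dispensed; compound added, 10 min RT; NADPH regeneration solution added, 60 min RT; luciferin detection buffer stops reaction; 20 min later luminescence measured.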
structure (smiles),measurement,setting,value
CC(C)[C@@H](OCc1ccccc1)[C@H](C)C=NOC[C@@H](O)COCc1ccco1,Potency,[1],inactive
same,Potency,[2],inactive
same,Potency,[3],inactive
same,Potency,[4],inactive
same,Potency,[5],inactive
same,Potency,[6],inactive
C=CC1=C2C=C(C3CC3)N(Cc3ccccc3)C=C2C(=O)C(C)(OC(=O)c2ccco2)C1=O (stereo not drawn),Potency,[1],inactive
same,Potency,[2],inactive
same,Potency,[3],inactive
same,Potency,[4],inactive
same,Potency,[5],inactive
same,Potency,[6],inactive
C=CCOC(=O)N[C@@H](c1cccc(OC)c1)[C@@H](C)C=CCC(=O)O,Potency,[1],inactive
same,Potency,[2],inactive
same,Potency,[3],inactive
same,Potency,[4],inactive
same,Potency,[5],inactive
same,Potency,[6],inactive
COC(=O)N[C@@H](CCc1ccccc1)[C@]1(C(=O)OC)CCCC1=O,Potency,[1],inactive
same,Potency,[2],inactive
same,Potency,[3],inactive
same,Potency,[4],inactive
same,Potency,[5],inactive
same,Potency,[6],inactive
COC(=O)N[C@@H](c1ccc(Br)cc1)C(C(=O)OC)C(=O)OC,Potency,[1],inactive
same,Potency,[2],inactive
same,Potency,[3],inactive
same,Potency,[4],inactive
same,Potency,[5],inactive
same,Potency,[6],inactive
C=CC1(O)C(OC)=CC2C(=O)C1C(c1ccccc1)C2C (stereo not drawn),Potency,[1],inactive
same,Potency,[2],inactive
same,Potency,[3],inactive
same,Potency,[5],inactive
same,Potency,[6],inactive
O=C1Nc2cccc(Br)c2[C@@]12O[C@H](COc1ccccc1)CC1=CCCC12 (stereo partly drawn),Potency,[1],inactive
same,Potency,[2],inactive
same,Potency,[3],inactive
same,Potency,[4],inactive
same,Potency,[5],inactive
same,Potency,[6],inactive
COC(=O)c1nnc(SC)nc1C(=O)OC,Potency,[1],inactive
same,Potency,[2],inactive
same,Potency,[3],inactive
same,Potency,[4],inactive
same,Potency,[5],inactive
same,Potency,[6],inactive
COC(=O)C12CC3(CCC4C5C(C(OCc6ccccc6)C41)C52)OCCO3 (stereo not drawn),"activity change, negative = inhibition",[7],-29.8% [at 11.4 µM] (inactive)
same,"activity change, negative = inhibition",[8],0.322% [at 11.4 µM] (inactive)
same,Potency,[9],1.58 µM (active)
same,Potency,[1],inactive
same,Potency,[2],inactive
same,Potency,[3],inactive
same,Potency,[4],inactive
same,Potency,[5],inactive
same,Potency,[6],inactive
CC1(O)C(=O)C=C2C=C3CCCN3C=C2C1=O (stereo not drawn),"activity change, negative = inhibition",[10],3.99% [at 11.4 µM] (inactive)
same,"activity change, negative = inhibition",[7],-12% [at 11.4 µM] (inactive)
same,"activity, negative = inhibition",[9],32.3% [at 11.4 µM] (inactive)
same,Potency,[1],inactive
same,Potency,[2],inactive
same,Potency,[3],inactive
same,Potency,[4],inactive
same,Potency,[5],inactive
same,Potency,[6],inactive
C[C@@H]1CC[C@H]2C(=O)O[C@H](CN=[N+]=[N-])CN2[C@@H]1c1ccc(Br)cc1,Potency,[9],0.398 µM (active)
same,activation,[11],9.69% (inactive)
same,Potency,[1],inactive
same,Potency,[2],inactive
same,Potency,[3],inactive
same,Potency,[4],inactive
same,Potency,[5],inactive
same,Potency,[6],inactive
C=CCC(O)(C#Cc1ccccc1)c1ccccc1 (stereo not drawn),Potency,[1],inactive
same,Potency,[2],inactive
same,Potency,[3],inactive
same,Potency,[4],inactive
same,Potency,[5],inactive
same,Potency,[6],inactive
CCCCCCCC1=Cc2ccccc2C(CC(C)=O)N1C(=O)OC (stereo not drawn),"activity change, positive = activation",[12],-59.5% [at 11.4 µM] (inactive)
same,Potency,[9],2.51 µM (active)
same,Potency,[1],inactive
same,Potency,[2],inactive
same,Potency,[3],1.69 µM (active) and inactive
same,Potency,[4],1.69 µM (active)
same,Potency,[6],inactive
C[C@@H](ON=C1[C@H]2CCn3c(=O)n(-c4ccccc4)c(=O)n3[C@@H]2[C@H](O)[C@@H]2O[C@H]12)c1cn([C@H](CO)Cc2ccccc2)nn1,Potency,[1],inactive
same,Potency,[2],inactive
same,Potency,[3],inactive
same,Potency,[4],inactive
same,Potency,[5],inactive
same,Potency,[6],inactive
CCCC[C@@H]1CN2[C@H](c3ccc(Br)cc3)[C@H](C)CC[C@H]2C(=O)O1,"activity change, positive = activation",[12],-42.5% [at 11.4 µM] (inactive)
same,Potency,[9],3.98 µM (active)
same,Potency,[1],inactive
same,Potency,[2],inactive
same,Potency,[3],inactive
same,Potency,[4],inactive
same,Potency,[5],inactive
same,Potency,[6],0.944 µM (active)
COc1ccc(O[C@H]2C=C[C@@H](c3ccccc3)O[C@H]2CON=C2[C@H]3CCn4c(=O)n(-c5ccccc5)c(=O)n4[C@@H]3[C@H](O)[C@@H]3O[C@H]23)cc1,Potency,[1],inactive
same,Potency,[2],inactive
same,Potency,[3],inactive
same,Potency,[4],inactive
same,Potency,[5],inactive
same,Potency,[6],inactive
CC(C)OCCCN1C=C2C(=O)C(C)(OC(=O)C3CCCC3)C(=O)C=C2C=C1c1ccsc1 (stereo not drawn),"activity, negative = inhibition",[1],-2.66% [at 1.12 µM] (inactive)
same,Potency,[2],inactive
same,Potency,[3],inactive
same,Potency,[5],inactive
same,Potency,[6],inactive
C=CC[C@@H]1C=C[C@@H](OC(=O)OCC)[C@@H](COC(=O)OCC)O1,Potency,[1],inactive
same,Potency,[2],inactive
same,Potency,[3],inactive
same,Potency,[4],inactive
same,Potency,[5],inactive
same,Potency,[6],inactive
COC1=C[C@H](C(=O)NCc2ccc(OC)cc2)C(C)C(c2ccccc2)CC1=O (stereo partly drawn),Potency,[1],inactive
same,Potency,[2],inactive
same,Potency,[3],inactive
same,Potency,[5],inactive
same,Potency,[6],inactive
CCCCC1=CC2=C(c3ccco3)C(=O)C(C)(OC(=O)c3ccc(OC)cc3)C(=O)C2=CN1CC1CC1 (stereo not drawn),Potency,[1],inactive
same,Potency,[2],inactive
same,Potency,[3],inactive
same,Potency,[4],inactive
same,Potency,[5],inactive
same,Potency,[6],inactive
CC#CCN1C(=O)NC(c2ccccc2)C(C#N)=C1C (stereo not drawn),Potency,[1],inactive
same,Potency,[2],inactive
same,Potency,[3],inactive
same,Potency,[5],inactive
same,Potency,[6],inactive
C=C(CC(=O)OC)C[C@]1(CC(=O)OC)CC2(CC=C(C)C)C(=O)C(C(=O)c3ccccc3)=C(OC(=O)c3ccc(Br)cc3)C(CC=C(C)C)(C1)C2=O (stereo partly drawn),"activity change, negative = inhibition",[10],7.13% [at 11.4 µM] (inactive)
same,"activity change, positive = activation",[12],-37.5% [at 11.4 µM] (inactive)
same,"activity change, negative = inhibition",[8],-5% [at 11.4 µM] (inactive)
same,"activity, negative = inhibition",[9],79.8% [at 11.4 µM] (inactive)
same,Potency,[1],inactive
same,Potency,[2],inactive
same,Potency,[3],inactive
same,Potency,[4],inactive
same,Potency,[5],inactive
same,Potency,[6],inactive

# Source: PubChem BioAssay (NCATS)
